This passage reports inhibition results from PubChem BioAssay AID504734 (The Scripps Research Institute Molecular Screening Center, 2011).

What is called inhibition is the drop in the measured response relative to a control, in per cent.

SMILES strings stand for the structures. Hit rate of the full screen: of about 340,000 compounds, about 730 (0.21%) were called active. The list comes from a sample in which actives are over-represented; it also holds similar structures and randomly drawn compounds. A number with no mark means an inactive call.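 Rule for the calls: active = inhibition above the mean over all tested compounds plus 3 SD (cut at about 21% in these data); inactive = the rest.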

In the assay the target is Toll-like receptor 9 (Homo sapiens) + Myeloid differentiation primary response protein MyD88 (Homo sapiens) (UniProt Q9NR96+Q99836). The assay can be described thus: inhibitors of TLR9-MyD88 association in cells, primary screen, cell-based, CHO, BLA complementation, fluorescence (AID 504734).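 Note: 0% = DMSO only wells and 100% = clavulanate BLA inhibitor control wells.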 As to conditions: CHO BLA complementation TLR9-MyD88, CCF4 FRET ratio; at 4.98 µM; hits give high values.
Chain of Toll-like receptor 9 (Homo sapiens) + Myeloid differentiation primary response protein MyD88 (Homo sapiens) (Q99836 whole entry, looked up): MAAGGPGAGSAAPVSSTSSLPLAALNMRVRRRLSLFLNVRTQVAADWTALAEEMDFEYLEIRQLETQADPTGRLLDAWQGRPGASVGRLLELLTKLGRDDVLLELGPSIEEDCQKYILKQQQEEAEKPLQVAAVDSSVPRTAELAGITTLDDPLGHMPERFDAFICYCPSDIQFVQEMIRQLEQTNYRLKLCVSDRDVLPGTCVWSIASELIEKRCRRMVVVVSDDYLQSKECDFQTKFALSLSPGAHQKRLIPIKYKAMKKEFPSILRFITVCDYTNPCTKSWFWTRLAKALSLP
Chain of Toll-like receptor 9 (Homo sapiens) + Myeloid differentiation primary response protein MyD88 (Homo sapiens) (Q9NR96 whole entry, looked up): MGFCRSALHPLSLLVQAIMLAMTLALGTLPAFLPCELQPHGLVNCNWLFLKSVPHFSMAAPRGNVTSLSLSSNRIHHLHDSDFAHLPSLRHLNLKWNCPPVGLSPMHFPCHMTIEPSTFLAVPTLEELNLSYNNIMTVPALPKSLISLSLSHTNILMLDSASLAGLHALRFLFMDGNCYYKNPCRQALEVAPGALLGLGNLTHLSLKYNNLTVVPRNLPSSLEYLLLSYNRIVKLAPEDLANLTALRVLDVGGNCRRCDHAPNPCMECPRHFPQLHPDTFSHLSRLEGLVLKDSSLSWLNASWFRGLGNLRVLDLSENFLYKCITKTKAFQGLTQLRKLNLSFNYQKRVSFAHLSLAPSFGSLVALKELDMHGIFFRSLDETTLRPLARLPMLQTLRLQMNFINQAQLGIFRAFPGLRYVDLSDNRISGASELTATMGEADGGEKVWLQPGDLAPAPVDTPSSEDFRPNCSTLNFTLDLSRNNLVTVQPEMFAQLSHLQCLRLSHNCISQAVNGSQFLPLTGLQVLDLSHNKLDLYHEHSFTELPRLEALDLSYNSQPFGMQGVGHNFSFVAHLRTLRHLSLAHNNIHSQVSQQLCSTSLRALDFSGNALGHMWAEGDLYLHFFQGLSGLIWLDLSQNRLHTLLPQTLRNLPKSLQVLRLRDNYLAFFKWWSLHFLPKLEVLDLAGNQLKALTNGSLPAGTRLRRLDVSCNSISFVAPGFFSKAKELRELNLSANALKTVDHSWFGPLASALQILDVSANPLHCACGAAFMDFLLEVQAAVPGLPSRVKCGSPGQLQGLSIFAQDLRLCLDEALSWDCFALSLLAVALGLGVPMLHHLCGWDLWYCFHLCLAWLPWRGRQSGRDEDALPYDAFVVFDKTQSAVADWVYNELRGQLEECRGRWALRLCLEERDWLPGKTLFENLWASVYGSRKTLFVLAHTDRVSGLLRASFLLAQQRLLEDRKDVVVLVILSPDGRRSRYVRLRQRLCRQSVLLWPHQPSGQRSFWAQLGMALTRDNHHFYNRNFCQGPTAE
Take `Nc1ccccc1-c1nc2ccncc2[nH]1`: the inhibition is 5.69%.
Next, `CCOc1ccc(/C=C(/C#N)c2nnc(N3CCOCC3)n2-c2ccccc2)cc1OC`: 3.43%; `CC1(C)CC(=O)C(C2c3ccccc3S(=O)(=O)c3ccccc32)C(=O)C1`: 22.1% (active).
For `CCOC(=O)c1cc(-c2sc(NC(=O)c3ccccc3)nc2C)n(CCO)n1` the value was 2.6%; for `COc1cccc(C=CC(=O)C=CC=Cc2ccccc2)c1`, -5.47%.
Next, `CCN1CCCC1CNC(=O)c1ccc2c(c1)NC(=O)/C(=C\c1ccccc1F)S2` (stereo not given): 5.07%; `COc1ccc(NC(=O)/C(Cl)=C(/Cl)S(=O)Cc2ccc(C)cc2)cn1` (stereo not given): 36.2% (active).
On to `CCCCCCN1C[C@@H](O)[C@H](n2cc(COC(=O)c3ccccc3)nn2)C[C@@H]1c1ccc(Cl)cc1`, for which the inhibition was -2.39%.
Next, `COc1ccc(NS(=O)(=O)c2ccc(NC(=S)NC(=O)/C=C/c3ccc(C)cc3)cc2)nn1`: 4.17%.
Next, `COc1ccccc1C1CCN(c2ccc([N+](=O)[O-])cn2)CC1`: -2.92%.
For `COc1ccccc1NC(=O)C(CC(=O)O)Cc1cc(C)cc(C)c1` (stereo not given) the value was 1.3%; for `C[C@@H]1CN([C@@H](C)CO)C(=O)CCCn2nncc2CO[C@H]1CN(C)Cc1ccc(C(F)(F)F)cc1`, -8.49%.
In the case of `C[C@@H]1CN([C@@H](C)CO)C(=O)c2c(c3ccccc3n2C)-c2ccccc2CO[C@H]1CN(C)C(=O)C1CC1`, the inhibition was -4%.
Turning to `O=C1c2cccc3c([N+](=O)[O-])ccc(c23)C(=O)N1CC1CCCO1` (stereo not given), the inhibition is 56.9% (active).
In the case of `CCOC(=O)N1CCN(Cc2nnc(-c3ccccc3Cl)o2)CC1`, the inhibition is 7.73%.
Regarding `CC1(C)CC(=O)NC=C(c2ccccc2)C1`, the inhibition is -4.24%.
Turning to `CN(c1ccccc1)S(=O)(=O)c1ccc(C(=O)NCc2cccnc2)cc1`, the inhibition is 7.85%.
Regarding `CCCCCCN1C[C@H](O)[C@@H](n2cc(C3CC3)nn2)C[C@@H]1c1ccc(Cl)cc1`, the inhibition was 2.49%.
Next, `O=C(/C=C(O)/C=C/c1ccc(O)cc1)/C=C/c1ccc(O)cc1`: 42% (active); `CCN(CC)C(=O)C1=C(C)N(Cc2ccc(OC)cc2)C(=O)C(CC(=O)NCc2ccco2)C1` (stereo not given): 7.39%.
In the case of `COc1ccc(/C=C2\SC(=S)N(CCC(=O)N3CCOCC3)C2=O)cc1OC`, the inhibition was -12.7%.
In the case of `CCN1C(=O)[C@H]2[C@@H](c3ccc(C(F)(F)F)cc3)N[C@]3(CCCN(Cc4ccc(Br)cc4)C3=O)[C@H]2C1=O`, the inhibition was 5.46%.
Turning to `Cc1ccc(Cc2c(-c3ccc(C)cc3)nc3c4ccccc4ccn23)cc1`, the inhibition is 0.71%.
For `O=C(Nc1ccccc1Cl)/C(Cl)=C(\Cl)S(=O)c1ccccc1` (stereo not given) the value was 23.8% (active); for `Cc1cccc(S(=O)(=O)N(C)C[C@@H]2OCc3cnnn3CCCC(=O)N([C@H](C)CO)C[C@@H]2C)c1`, -11.3%; for `O=C(COC(=O)c1cncc(Br)c1)Nc1ccc(S(=O)(=O)N2CCOCC2)cc1`, -5.67%.
Regarding `O=C(CCN1C(=O)c2ccccc2C1=O)NNC(=O)c1ccc(Cl)cc1Cl`, the inhibition is 29.1% (active).
As for `COc1ccc(-c2nn(-c3ccccc3)cc2C(=O)Nc2nccs2)cc1OC`, the inhibition is 7.8%.
As for `Nc1cccc(-c2cc(-c3ccccc3)nc(-c3cccc(N)c3)n2)c1`, the inhibition was 4.91%.
Take `Clc1ccc2c(c1)C1=C(C(c3ccncc3)O2)C(c2ccc(Br)cc2)n2ncnc2N1` (stereo not given): the inhibition is -8.31%.
Regarding `COc1ccc(NC(=O)CN2C(=O)NC(C)(c3ccccc3)C2=O)cn1` (stereo not given), the inhibition is 4.63%.
For `CC1=C(C(=O)OC2CCCCC2)C(c2cccnc2)n2ncnc2N1` (stereo not given) the value was -0.13%.
Regarding `COc1ccc(C2CC(c3ccc(C)cc3)Nc3ncnn32)cc1` (stereo not given), the inhibition is 1.5%.
For `CC(=O)Nc1ccc(SCC(=O)NC(=O)c2ccc(Cl)cc2)cc1` the value was -11.6%.
For `COc1ccc(S(=O)(=O)N(C)C[C@H]2OCc3cnnn3CCCC(=O)N([C@H](C)CO)C[C@H]2C)cc1` the value was -12.9%; for `CC1CCCC(C)N1C(=O)COC(=O)c1ccccc1C(=O)c1ccccc1` (stereo not given), -3.35%.
For `C#CCN(C[C@H]1[C@H](OC(=O)NC2CCCC2)[C@H](OC(=O)NC2CCCC2)C[C@H]2C(=O)N(c3ccccc3)C(=O)[C@@H]12)S(=O)(=O)c1ccc(C)cc1`, the inhibition is -5.56%.
For `COc1ccc(CN2C(=O)C(CC(=O)NCCN3CCOCC3)CC(C(=O)N(C(C)C)C(C)C)=C2C)cc1` (stereo not given) the value was -13.7%; for `NC(=O)C1(Nc2ccccc2Cl)CCCC1`, -10.1%.
In the case of `O=[N+]([O-])c1c(NCCO)cc(Sc2nc3ccccc3s2)c2nonc12`, the inhibition was 43.3% (active).
Next, `Cc1cc([N+](=O)[O-])ccc1NCc1cccc([N+](=O)[O-])c1`: -1.82%; `Cc1ccc(C(=O)OCC(=O)NC2CCCCCCC2)cc1C`: -1.15%; `CCCCCCNC(=O)O[C@]12C[C@@H](C(=O)OC)[C@@H](C(=O)OC)C[C@@]1(O)CN(S(=O)(=O)c1ccc(C)cc1)C2`: -7.21%.
Next, `COc1ccccc1-c1n[nH]nc1C1=CC(=O)CC(C)(C)C1`: 9.73%; `O=C(O)/C=C/c1ccc(S(=O)(=O)N2CCCCCC2)cc1`: -16.4%.
